# In the supplement of paper PMC8728848:
# The sample as a whole holds a higher share of the strongest signals than the screen did.
# Columns and labels:
# Experiment in all cases: glycan array binding signal (z-score within array); higher = stronger binding
# Conditions in all cases: glycan notation: IUPAC condensed, linker removed
# [1] = molecular target: Fuc(a1-2)Gal(b1-3)GalNAc(b1-3)Gal
# How it was run: (§1)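 Glycan array data came from 3228 arrays in the Consortium for Functional Glycomics database, and only arrays with an available protein sequence were kept. Glycan names were put into IUPAC-condensed notation, and columns mapping to the same glycan were averaged. The binding signal is a within-array Z-score, averaged across arrays of one protein sequence run at different concentrations or buffers and across linkers. A negative Z-score can be read as non-binding.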
# [2] = molecular target: Fuc(a1-2)Gal(b1-3)GlcNAc(b1-3)[Gal(b1-4)GlcNAc(b1-6)]Gal(b1-4)Glc
# How it was run: as §1
# [3] = molecular target: Fuc(a1-2)Gal(b1-4)GlcNAc6S
# How it was run: as §1
# [4] = molecular target: Fuc(a1-2)Gal(b1-4)[Fuc(a1-3)]GlcNAc(b1-2)Man(a1-3)[Fuc(a1-2)Gal(b1-4)[Fuc(a1-3)]GlcNAc(b1-2)Man(a1-6)]Man(b1-4)GlcNAc(b1-4)[Fuc(a1-6)]GlcNAc
# How it was run: as §1
# [5] = molecular target: Fuc(a1-2)Gal6S(b1-3)GlcNAc6S
# How it was run: as §1
# [6] = molecular target: Fuc(a1-2)[Gal(a1-3)]Gal(b1-3)GlcNAc
# How it was run: as §1
# [7] = molecular target: Fuc(a1-2)[Gal(a1-3)]Gal(b1-4)GlcNAc
# How it was run: as §1
# [8] = molecular target: Fuc(a1-2)[Gal(a1-3)]Gal(b1-4)GlcNAc(b1-6)GalNAc
# How it was run: as §1
# [9] = molecular target: Fuc(a1-3)[Gal(b1-4)]Glc6S
# How it was run: as §1
# [10] = molecular target: Fuc(a1-3)[Gal(b1-4)]GlcNAc(b1-6)GalNAc
# How it was run: as §1
# [11] = molecular target: Fuc(a1-3)[Gal3S(b1-4)]Glc
# How it was run: as §1
# [12] = molecular target: Gal(a1-3)Gal(b1-4)GlcNAc(b1-2)Man
# How it was run: as §1
# Gal(b1-3)GlcNAc = molecular target: Gal(b1-3)GlcNAc
# How it was run: as §1
# [13] = molecular target: Gal(b1-3)GlcNAc(a1-3)Gal(b1-4)GlcNAc
# How it was run: as §1
# [14] = molecular target: Gal(b1-3)GlcNAc(b1-2)[Gal(b1-3)GlcNAc(b1-6)]Man(a1-6)[Gal(b1-3)GlcNAc(b1-2)Man(a1-3)]Man(b1-4)GlcNAc(b1-4)GlcNAc
# How it was run: as §1
# [15] = molecular target: Gal(b1-3)GlcNAc(b1-3)Gal(b1-4)GlcNAc(b1-2)[Gal(b1-3)GlcNAc(b1-3)Gal(b1-4)GlcNAc(b1-6)]Man(a1-6)[Gal(b1-3)GlcNAc(b1-3)Gal(b1-4)GlcNAc(b1-2)Man(a1-3)]Man(b1-4)GlcNAc(b1-4)[Fuc(a1-6)]GlcNAc
# How it was run: as §1
# [16] = molecular target: Gal(b1-3)[Fuc(a1-4)]GlcNAc(b1-2)Man
# How it was run: as §1
# [17] = molecular target: Gal(b1-3)[Fuc(a1-4)]GlcNAc(b1-3)Gal(b1-3)[Fuc(a1-4)]GlcNAc
# How it was run: as §1
# [18] = molecular target: Gal(b1-4)GlcNAc(b1-2)Man(a1-3)[Man(a1-6)]Man(b1-4)GlcNAc(b1-4)GlcNAc
# How it was run: as §1
# [19] = molecular target: Gal3S(b1-4)[Fuc(a1-3)]Glc6S
# How it was run: as §1
# Gal3S4S(b1-4)GlcNAc = molecular target: Gal3S4S(b1-4)GlcNAc
# How it was run: as §1
# Gal3S6S(b1-4)GlcNAc = molecular target: Gal3S6S(b1-4)GlcNAc
# How it was run: as §1
# Gal6S(b1-3)GlcNAc = molecular target: Gal6S(b1-3)GlcNAc
# How it was run: as §1
# Gal6S(b1-3)GlcNAc6S = molecular target: Gal6S(b1-3)GlcNAc6S
# How it was run: as §1
# Gal6S(b1-4)GlcNAc6S = molecular target: Gal6S(b1-4)GlcNAc6S
# How it was run: as §1
# GalNAc(a1-3)Gal = molecular target: GalNAc(a1-3)Gal
# How it was run: as §1
# [20] = molecular target: GalNAc(b1-3)Gal(a1-6)Gal(b1-4)Glc
# How it was run: as §1
# [21] = molecular target: GlcNAc(a1-3)Gal(b1-4)GlcNAc
# How it was run: as §1
# [22] = molecular target: GlcNAc(a1-4)Gal(b1-3)GlcNAc
# How it was run: as §1
# [23] = molecular target: GlcNAc(a1-4)Gal(b1-4)GlcNAc(b1-3)Gal(b1-4)[Fuc(a1-3)]GlcNAc(b1-3)Gal(b1-4)[Fuc(a1-3)]GlcNAc
# How it was run: as §1
binder,measurement,setting,value
Epa3to2 (Candida glabrata) (protein) MGSSHHHHHHSSGLVPRGSHMKRELSSQNPFGYPIGCSPQDVAIIPGLTMELYSYPIVSGTPPNCYDASYVDPEYPRTGYLKRKMVGKSTGVTGNLNYKYSVEKACMVKYGNLPAGYNYNEPLTVSNFTMILYGYFKAQTTGLHTFFVNADDLLYINFGAGNAFDCCKREDSKTKLGEYVAYDIWHVDSSKNKVSLFLEKDLYYPIRMFFNNRDNNSSLDLSFSVNGATDQISDFSGYLYSVPDQPDTCPAHIGYDTTCR,glycan array binding signal (z-score),[1],3.03
same,glycan array binding signal (z-score),[2],1.2
same,glycan array binding signal (z-score),[3],-0.709
same,glycan array binding signal (z-score),[4],2.47
same,glycan array binding signal (z-score),[5],2.11
same,glycan array binding signal (z-score),[6],-0.392
same,glycan array binding signal (z-score),[7],-0.27
same,glycan array binding signal (z-score),[8],-0.714
same,glycan array binding signal (z-score),[9],0.316
same,glycan array binding signal (z-score),[10],-1.35
same,glycan array binding signal (z-score),[11],0.878
same,glycan array binding signal (z-score),[12],-0.911
same,glycan array binding signal (z-score),Gal(b1-3)GlcNAc,-0.751
same,glycan array binding signal (z-score),[13],-0.807
same,glycan array binding signal (z-score),[14],0.52
same,glycan array binding signal (z-score),[15],0.293
same,glycan array binding signal (z-score),[16],0.761
same,glycan array binding signal (z-score),[17],-1.46
same,glycan array binding signal (z-score),[18],0.07
same,glycan array binding signal (z-score),[19],0.958
same,glycan array binding signal (z-score),Gal3S4S(b1-4)GlcNAc,-0.354
same,glycan array binding signal (z-score),Gal3S6S(b1-4)GlcNAc,2.42
same,glycan array binding signal (z-score),Gal6S(b1-3)GlcNAc,0.814
same,glycan array binding signal (z-score),Gal6S(b1-3)GlcNAc6S,3.65
same,glycan array binding signal (z-score),Gal6S(b1-4)GlcNAc6S,2.45
same,glycan array binding signal (z-score),GalNAc(a1-3)Gal,1.49
same,glycan array binding signal (z-score),[20],1.12
same,glycan array binding signal (z-score),[21],-1.07
same,glycan array binding signal (z-score),[22],-1.92
same,glycan array binding signal (z-score),[23],2.65
